The campaign covered roughly 47,000 compounds. About 2,000 (4.3%) were called active. Only a selection was taken, and actives are over-represented in it overall. Unmarked numbers belong to inactive results. Cut-off read from the data, not from the text of the source: active = inhibition above about 30%; inactive = the rest.
What follows are compounds tested against Ubiquitin carboxyl-terminal hydrolase 8 (Homo sapiens) (UniProt P40818) (assay: inhibitors of human USP8 deubiquitinase (AID 1645853)). Conditions: purified USP8, Ub-rhodamine cleavage fluorescence, 30 min; at 20 µM; hits give high values.
Ubiquitin carboxyl-terminal hydrolase 8 (Homo sapiens), sequence (P40818 whole entry, looked up): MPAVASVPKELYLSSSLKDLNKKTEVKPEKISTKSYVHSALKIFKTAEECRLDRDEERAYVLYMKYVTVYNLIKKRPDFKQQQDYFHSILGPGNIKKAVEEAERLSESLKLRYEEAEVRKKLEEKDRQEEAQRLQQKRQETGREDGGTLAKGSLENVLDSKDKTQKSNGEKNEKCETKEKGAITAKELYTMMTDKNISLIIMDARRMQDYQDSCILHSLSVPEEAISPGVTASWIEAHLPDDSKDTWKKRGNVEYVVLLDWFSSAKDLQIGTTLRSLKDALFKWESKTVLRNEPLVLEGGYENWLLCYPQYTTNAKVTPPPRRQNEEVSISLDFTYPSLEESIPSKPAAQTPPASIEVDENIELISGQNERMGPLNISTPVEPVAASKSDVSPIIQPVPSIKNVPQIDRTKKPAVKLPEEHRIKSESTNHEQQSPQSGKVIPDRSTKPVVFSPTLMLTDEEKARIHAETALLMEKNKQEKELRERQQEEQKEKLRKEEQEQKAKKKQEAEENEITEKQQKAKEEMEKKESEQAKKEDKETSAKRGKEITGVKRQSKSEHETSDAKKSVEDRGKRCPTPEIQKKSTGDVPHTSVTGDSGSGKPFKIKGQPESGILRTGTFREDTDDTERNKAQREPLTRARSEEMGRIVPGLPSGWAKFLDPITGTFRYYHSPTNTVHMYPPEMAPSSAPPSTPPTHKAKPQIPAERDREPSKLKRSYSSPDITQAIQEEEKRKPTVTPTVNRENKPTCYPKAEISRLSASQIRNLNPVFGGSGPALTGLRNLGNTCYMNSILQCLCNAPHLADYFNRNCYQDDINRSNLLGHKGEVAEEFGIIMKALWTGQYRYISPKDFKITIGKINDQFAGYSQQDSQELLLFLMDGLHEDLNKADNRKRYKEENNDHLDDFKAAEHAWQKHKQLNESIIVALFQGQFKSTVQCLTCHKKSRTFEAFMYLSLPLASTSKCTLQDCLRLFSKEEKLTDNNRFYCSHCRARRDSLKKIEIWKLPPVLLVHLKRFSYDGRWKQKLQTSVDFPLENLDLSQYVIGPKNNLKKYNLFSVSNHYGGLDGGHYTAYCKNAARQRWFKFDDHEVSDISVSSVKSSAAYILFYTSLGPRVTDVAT

SMILES | inhibition
COc1cccc(-c2cc(C(=O)N3CCN(c4ccc(N5CCOCC5)nn4)CC3)[nH]n2)c1 | -8.45%
Cc1nonc1C(=O)NCC(=O)N1Cc2ccccc2OC2(CCOCC2)C1 | 20.5%
CC(=O)N[C@@]12CN(C)CC[C@@H]1[C@@H](c1ccccc1)N(CC(=O)Nc1cc(F)ccc1C)C2 | -5.94%
C[C@@H]1CCCCCCCCC[C@@H](OC(=O)CCC(=O)O)C(=O)/C=C/C(=O)O1 | -0.995%
Nc1ccc(C(=O)OCC(=O)NC2CCCc3ccccc32)cc1[N+](=O)[O-] (stereo not drawn) | 50.4% (active)
COc1cccc(CNC(=O)N2CCN(Cc3ccc4nccnc4c3)CC2)c1 | -8.24%
O=C(Cc1ccccc1)Nc1ccc(-c2nc3cnccc3o2)c(O)c1 | 74.3% (active)
COCCn1c(=O)[nH]c2cc(C(=O)NCc3ccc(Cl)cc3)ccc2c1=O | -1.21%
CCCc1noc(-c2ccc(-n3ncc(C(=O)N4CCOCC4)c3C)nc2)n1 | 0.113%
COc1cccc(S(=O)(=O)N2CCC(c3nccc(C)n3)C2)c1 (stereo not drawn) | 0.292%
CN1CCN(c2ncc(NC(=O)c3ccccn3)cn2)CC1 | -1.52%
CCc1ccc(NC(=O)CSc2nc(-c3ccccc3F)nc3cc(=O)[nH]n23)cc1 | -16%
CCCNc1cc(N2CCCC(CCC(=O)N3CCC(C)CC3)C2)ncn1 (stereo not drawn) | -110%
CCOC(=O)c1cc(S(=O)(=O)Nc2ccc(OC)c(Cl)c2)cn1C | 11.8%
CCc1cccc(C)c1NC(=O)CSc1nc2c(c(=O)[nH]1)CCCC2 | 18%
Clc1ccccc1C1SCC2=Nc3ccccc3CN21 (stereo not drawn) | -101%
COc1ccccc1CNCc1c(C(=O)O)c(C)n(-c2ccccc2)c1C | 27.6%
C#CCOc1ccc(CN2CCc3nc(-c4cccnc4)[nH]c(=O)c3C2)cc1OC | 13.3%
COc1ccc(NC(=O)c2ccnc(Nc3ccc(OC)cc3)c2)cc1 | 25.4%
Cn1c(=O)c(N2CCC(C(=O)NCc3ccc(F)cc3)CC2)nc2cccnc21 | 7.77%
CCc1cc(C2CCCN2C(=O)c2cc(-c3ccccc3F)no2)on1 (stereo not drawn) | 0.852%
CC(C)Cc1nc2sc3c(NCc4ccco4)ncnc3c2c2c1CCC2 | 16.6%

SMILES | inhibition
Cc1cc(NC(=O)COC(=O)c2cccc(C)c2O)ccc1Br | 0.58%
Cc1cccc(C(=O)Nc2ccc(-n3c(C)nc4ncccc4c3=O)cc2C)c1 | 5.93%
CC(Nc1nnc(Cc2ccccc2)c(=O)[nH]1)c1ccccc1 (stereo not drawn) | 85.5% (active)
O=C1c2ccccc2-c2nnc(-c3ccc(Oc4ccccc4)cc3)cc21 | 14.8%
Cc1nc(-n2[nH]c(C)c(CC(=O)N3CCOCC3)c2=O)sc1C | 8.41%
COc1ccc(-c2c(C)noc2C)cc1S(=O)(=O)NC1CCCC1 | -9.12%
Cc1ccccc1-c1nc(-c2cn(CC(=O)Nc3ccccc3)cn2)no1 | 64.4% (active)
CCCCCn1c(=O)c2sccc2n2c(CCC(=O)NC3CC3)nnc12 | 5.66%
CCC(=O)c1ccc(OCC(=O)Nc2ccc3nc(C)sc3c2)cc1 | -13%
O=C(COc1cccc2ccc(N3CCC(Cc4ccccc4)CC3)nc12)Nc1cccc(F)c1 | 84.1% (active)
O=C(NCc1ccc2c(c1)OCO2)C1CCCN(c2nc3ccc(Cl)cc3[nH]2)C1 (stereo not drawn) | 7.49%
O=C(CCc1nnc2n(Cc3ccccc3)c(=O)c3ccccc3n12)N1CCN(C(=O)c2ccco2)CC1 | 2.75%
CC1CCN(C(=O)c2ncn3c2CN(C)S(=O)(=O)c2ccccc2-3)CC1 | 6.05%
O=C(Nc1ccccc1)N1CCN(c2ncccc2-c2nnc(C3CC3)o2)CC1 | -5.37%
CCc1ccccc1NC(=O)CSc1nnc(-c2ccncc2)o1 | 54.3% (active)
COc1ccc(-c2nc(C3CC(=O)N(c4ccccc4)C3)no2)cc1 (stereo not drawn) | 12.9%
c1coc(CNc2nc(Nc3cccc4ccccc34)nc3ccccc23)c1 | 35.8% (active)
Cc1ccc(CC(=O)N2CCN(C(=O)c3cc(-c4ccccn4)n[nH]3)CC2)cc1 | -164%
Cc1nc(-c2ccc(C)c(S(=O)(=O)NCC(=O)Nc3cccc(Cl)c3)c2)no1 | 7.8%
Cc1ccc(NC(=O)NCc2nnnn2-c2ccccc2)cc1C | 0.496%
CO\C=C(C(=O)OC)/C(=C\C=C\c1ccccc1)CO | -79.7%
CSc1ncnc2c1sc1nc(-c3ccccc3)c3c(c12)CC(C)(C)OC3 | 2.79%

SMILES | inhibition
Cn1nnnc1-c1cc(Cl)cc(Cl)c1 | -13.4%
Cc1ccc(F)cc1NC(=O)c1cnc(-c2ccccc2)nc1-c1ccncc1 | 12.2%
COc1cccc(-n2c(=O)[nH]c3c(C(N)=O)nc(-c4ccccn4)nc32)c1 | -282%
Oc1cccc2nc3c(O)cccc3nc12 | 94.4% (active)
Cc1ccc(CSc2nnc(/C=C/c3ccccc3)o2)cc1 | -1.95%
Cc1ccccc1-c1nc(-c2cccc(OCC(=O)N3CCOCC3)c2)no1 | 7.89%
O=C(NCc1ccco1)c1ccc2c(=O)nc3c(-c4ccc(F)cc4)n[nH]n3c2c1 | -4.4%
Cc1cc(NC(=O)CSc2nccn2-c2ccc([N+](=O)[O-])cc2)no1 | -89.6%
Cc1ccc(-c2ncc(C(=O)Nc3ccccc3C)c(-c3ccncc3)n2)cc1 | 41% (active)
CN1CCCN(C(=O)c2cc(-c3ccn(C)n3)n3ccccc23)CC1 | -22.2%
COc1cc(-c2nc3c4cnn(-c5ccccc5)c4ncn3n2)cc(OC)c1OC | -3.12%
Cc1nc(-c2cccc(NC(=O)C3CCN(c4ccccc4)C3=O)c2)no1 (stereo not drawn) | 27.7%
Cc1nnn(C23CC4CC(CC(C(=O)NC5CCCC5)(C4)C2)C3)n1 | 30.1% (active)
COc1ccc(-c2ccc3nc(N4CCC(C(N)=O)CC4)sc3n2)cc1 | -18.5%
CCOc1cc(S(=O)(=O)Nc2ccc3cn[nH]c3c2)ccc1Cl | 22.3%
CCN(C(=O)CSc1nnc(-c2ccncc2)o1)c1ccccc1 | 14.4%
C=C1CCC2[C@](C)(CCC[C@]2(C)C(=O)OC)[C@H]1CCc1ccoc1/C=C/C(=O)O (stereo partly drawn) | 63.4% (active)
O=C(NCc1ccc2c(c1)OCO2)c1cc2c(s1)CS(=O)(=O)C2 | 47.6% (active)
CC1(C(=O)NC2CCCC2)Cn2c(cc3ccccc32)C(=O)N1c1ccc(F)cc1 (stereo not drawn) | 50.7% (active)
CC(C)c1nnc(NC(=O)C2CC(=O)N(CCc3ccc(F)cc3)C2)s1 (stereo not drawn) | -27.4%
COc1cccc(NC(=O)CN2CCN(c3nc4ccc([N+](=O)[O-])cc4s3)CC2)c1 | -52.2%
COc1ccccc1C(=O)Nc1cccc(Oc2ccccc2)c1 | 11.4%

SMILES | inhibition
CCCNc1nc(Nc2ccc(OC)cc2)c2cnn(C)c2n1 | -0.418%
O=c1c(S(=O)(=O)N2CCCC2)cccn1Cc1cc(=O)n2ccccc2n1 | -4.28%
COc1cccc(C(=O)OCc2csc(-c3ccccc3)n2)c1OC | 4.14%
O=C(Nc1ccc(-c2nc3cnccc3o2)c(O)c1)c1ccc(-c2ccccc2)cc1 | -4.15%
COc1ccc(CC(=O)Nc2cnc(-c3ccccc3)nc2)cc1 | -7.3%
Cc1cc2c(cc1CNC(=O)c1ccc3c(c1)CC(C)O3)OCCCO2 (stereo not drawn) | -4.91%
N#Cc1ccc(NC(=O)Nc2cccn(Cc3ccccc3F)c2=O)cc1 | 96.4% (active)
CCCN1CCC(N2C[C@@H]3CN(S(=O)(=O)c4ccccc4)C[C@@H]3C2)CC1 | -38.2%
O=C1NC(c2ccccc2)=N/C1=C/c1ccc(F)cc1 | -0.962%
Cn1c(=O)c2c(ncn2Cc2nnc(-c3ccccc3)o2)n(C)c1=O | 64.8% (active)
O=C1CN(C(=O)CNc2ccccc2N2CCCC2=O)c2ccccc2N1 | 4.28%
COc1cccc(C2C(C(=O)Nc3ccccc3C)=C(C)Nc3ncnn32)c1OCc1ccccc1 (stereo not drawn) | -22.6%
O=C(CN1CCN(Cc2nc3ccccc3s2)CC1)N1CCc2ccccc21 | -4.14%
O=C(NC1CCCCC1)c1ccc2c(=O)nc3c(-c4ccccc4F)n[nH]n3c2c1 | 49.8% (active)
FC(F)(F)c1ccc(-c2cnc([C@@H]3COCCN3C3CCOCC3)[nH]2)cc1 | 2.96%
CC(C)C(=O)N1CCN2[C@H](C[C@@H](C(=O)N(C)C)[C@]23C(=O)Nc2ccccc23)C1 | 18.9%
CCS(=O)(=O)Nc1cc(S(=O)(=O)Nc2cc(Cl)ccc2Cl)ccc1N1CCOCC1 | 2.1%
Cc1cc(-c2nnc(SCC(=O)Nc3ccc(Br)c(C)c3)n2N)n[nH]1 | 31% (active)
Cc1cc(Cl)ccc1OCCCC(=O)NCc1ccccn1 | -25%
O=C(Nc1ccc2cn[nH]c2c1)c1cnn(-c2ccccc2)n1 | 59.1% (active)
O=C(CCCn1c(=O)c2ccccc2n(Cc2ccccc2F)c1=O)NC1CCCC1 | 5.2%
Cc1ccc(Cc2nnc(C(=O)NC(C)c3ccccc3)o2)cc1 (stereo not drawn) | 0.117%

From PubChem BioAssay AID1645853 (Buhrlage Lab, Dana-Farber Cancer Institute and Novartis …, 2021)
